The panel holds about 83,000 compounds, 20% with a hit somewhere; the sample as a whole holds those more often.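 How to read the values: 0–100, growth inhibition (40 = 60% inhibited); 0, no net growth; -100 to 0, cell death (-40 = 40% of starting cells died; -100 = all dead).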 A number with no mark means an inactive call. Active and inactive are the calls of the source. How the source made its calls: active means growth percent below 10; inactive means the rest.
Tested on: HL-60(TB) leukemia
Experiment: NCI-60 one-dose screen, 48 h (100 = growth as untreated, 0 = no growth, -100 = all killed)
Details: 10 µM unless noted

SMILES | growth
COc1ccc(-c2nn(-c3cccc(Cl)c3)cc2-c2cc(-c3cccs3)[nH]c(=S)n2)cc1 | 46.4%
c1cc(C2CCCCC2)ccc1OCCCCCCN1CCNCC1 | -38.4% (active)
COc1ccc(C(=O)/C=C/c2ccc(N3CCCCC3)cc2)cc1OC | 78.9%
O=C1C(=O)N(Cc2ccc(-c3ccccc3)cc2)c2ccc(OC(F)(F)F)cc21 | 17.7%
O=S(=O)(OCCOS(=O)(=O)c1ccccc1)c1ccccc1 | 92.5%
COc1ccccc1N1CCN(CCn2c(=O)c3c(c4ccccc4n3C)n(C)c2=O)CC1 | 109%
COc1ccc(/C=C2\COc3ccc(-c4ccccc4)cc3C2=O)c(OC)c1 | 56.9%
COc1cc(C2CC(c3ccc(C)cc3)=NN2C=O)ccc1OCCN(C)C (stereo unspecified) | 95.3%
C[C@@H](C[C@H](CCO)c1ccccc1)c1ccc2ccccc2c1 | -38.5% (active)
CC1CCCN(CCCCCOc2ccc3oc4ccc(Cl)cc4c(=O)c3c2)C1 (stereo unspecified) | 48.6%
Cc1nc(Nc2nc3ccccc3o2)nc(-c2cccc([N+](=O)[O-])c2)c1C(=O)Nc1ccc(F)c(Cl)c1 | -22.1% (active)
Cc1cc(C)c(-c2c(N)cc(Br)cc2Br)c(N)c1 | 21.1%
O=c1cc(C2NNC(=S)N2)c2ccc3ccccc3c2o1 (stereo unspecified) | 102%
Nc1c(Cl)cc(N=Nc2ccccc2)cc1Cl | 97.4%
COC1OC(CO)C(OC)C(O)C1O (stereo unspecified) | 103%
O=C(CSc1nc(-c2ccc(Cl)cc2)cn1-c1ccc(Cl)cc1)c1ccc(Br)cc1 | 97.1%

Source: PubChem BioAssay (NCI)
